Assay results from the supplement of paper PMC6522484.
± gives the standard deviation of the averaged measurements.

Key:
DLD1 [1] = assay: cell viability (CellTiter-Glo) relative to plate median (fraction of plate median); higher = more viable cells; details: 5 µM; treatment time 24 h; reporter: 7TFP
In short: (§1)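 Each entry is a luminescence signal normalised to the plate median, averaged over independent replicates. The replicate count was two, and the cells were colorectal cancer lines with stable lentiviral TCF/Wnt firefly luciferase reporters exposed to library compounds at a final 5 µM for 24 h. Firefly luciferase and CellTiterGlo were measured on parallel plates.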

HCT116 = assay: as above; details: 5 µM; treatment time 24 h; reporter: TCF4/Wnt
In short: as §1

SW480 [2] = assay: as above; details: 5 µM; treatment time 24 h; reporter: 7TFP
In short: as §1

DLD1 [3] = assay: TCF/Wnt firefly luciferase reporter signal relative to plate median (fraction of plate median); higher = higher Wnt reporter signal; details: 5 µM; treatment time 24 h; reporter: 7TFP
In short: as §1

SW480 [4] = assay: as above; details: 5 µM; treatment time 24 h; reporter: 7TFP
In short: as §1

SMILES: Nc1ncn([C@@H]2O[C@H](CO)[C@@H](O)[C@H]2O)c(=O)n1
- cell viability (DLD1 [1]): 0.992 ± 0.011
- cell viability (HCT116): 0.945 ± 0.035
- cell viability (SW480 [2]): 1.07 ± 0.092
- TCF/Wnt firefly luciferase reporter signal (DLD1 [3]): 1.01 ± 0.13
- TCF/Wnt firefly luciferase reporter signal (SW480 [4]): 1.085 ± 0.0071

SMILES: NNCCc1ccccc1
- cell viability (DLD1 [1]): 0.995 ± 0.11
- cell viability (HCT116): 0.943 ± 0.069
- cell viability (SW480 [2]): 0.98 ± 0.042
- TCF/Wnt firefly luciferase reporter signal (DLD1 [3]): 1.26 ± 0.2
- TCF/Wnt firefly luciferase reporter signal (SW480 [4]): 1.22 ± 0.014

SMILES: OCc1c[nH]c2ccccc12
- cell viability (DLD1 [1]): 1.01
- cell viability (HCT116): 0.93 ± 0.03
- cell viability (SW480 [2]): 0.948 ± 0.042
- TCF/Wnt firefly luciferase reporter signal (DLD1 [3]): 1.06 ± 0.064
- TCF/Wnt firefly luciferase reporter signal (SW480 [4]): 0.992 ± 0.026

SMILES: O=C(CC(=O)c1ccccc1)c1ccccc1
- cell viability (DLD1 [1]): 0.972 ± 0.069
- cell viability (HCT116): 0.82 ± 0.026
- cell viability (SW480 [2]): 1.03
- TCF/Wnt firefly luciferase reporter signal (DLD1 [3]): 1.15 ± 0.021
- TCF/Wnt firefly luciferase reporter signal (SW480 [4]): 1.17 ± 0.057

SMILES: Cc1ccc(C(C)C)cc2c(C)ccc1-2
- cell viability (DLD1 [1]): 1.04 ± 0.057
- cell viability (HCT116): 1.085 ± 0.0071
- cell viability (SW480 [2]): 1.06 ± 0.014
- TCF/Wnt firefly luciferase reporter signal (DLD1 [3]): 1 ± 0.14
- TCF/Wnt firefly luciferase reporter signal (SW480 [4]): 0.894 ± 0.16

SMILES: CC(=O)N[C@@H](Cc1c[nH]c2ccccc12)C(N)=O
- cell viability (DLD1 [1]): 1.07 ± 0.11
- cell viability (HCT116): 0.831 ± 0.1
- cell viability (SW480 [2]): 1.07 ± 0.028
- TCF/Wnt firefly luciferase reporter signal (DLD1 [3]): 1.04 ± 0.18
- TCF/Wnt firefly luciferase reporter signal (SW480 [4]): 0.891 ± 0.061

SMILES: NS(=O)(=O)c1cc2c(cc1Cl)NCNS2(=O)=O
- cell viability (DLD1 [1]): 0.988 ± 0.1
- cell viability (HCT116): 1.02
- cell viability (SW480 [2]): 1.04 ± 0.042
- TCF/Wnt firefly luciferase reporter signal (DLD1 [3]): 1.15 ± 0.071
- TCF/Wnt firefly luciferase reporter signal (SW480 [4]): 1.1 ± 0.028

SMILES: O=C(O)[C@H](O)[C@@](O)(Cc1ccc(O)cc1)C(=O)O
- cell viability (DLD1 [1]): 0.954 ± 0.08
- cell viability (HCT116): 0.962 ± 0.082
- cell viability (SW480 [2]): 0.955 ± 0.021
- TCF/Wnt firefly luciferase reporter signal (DLD1 [3]): 1.005 ± 0.0071
- TCF/Wnt firefly luciferase reporter signal (SW480 [4]): 0.923 ± 0.11

SMILES: CC(C)c1nc(N(C)S(C)(=O)=O)nc(-c2ccc(F)cc2)c1/C=C/[C@@H](O)C[C@@H](O)CC(=O)O
- cell viability (DLD1 [1]): 0.93 ± 0.11
- cell viability (HCT116): 0.9675 ± 0.00071
- cell viability (SW480 [2]): 1.02 ± 0.014
- TCF/Wnt firefly luciferase reporter signal (DLD1 [3]): 0.984 ± 0.08
- TCF/Wnt firefly luciferase reporter signal (SW480 [4]): 0.913 ± 0.15

SMILES: COC(=O)C(O)c1ccccc1 (stereo not given)
- cell viability (DLD1 [1]): 1.04 ± 0.021
- cell viability (HCT116): 1.11
- cell viability (SW480 [2]): 1.07 ± 0.035
- TCF/Wnt firefly luciferase reporter signal (DLD1 [3]): 1.04 ± 0.042
- TCF/Wnt firefly luciferase reporter signal (SW480 [4]): 0.876 ± 0.019

SMILES: Nc1nc(/C(=C/CC(=O)O)C(=O)N[C@@H]2C(=O)N3C(C(=O)O)=CCS[C@H]23)cs1
- cell viability (DLD1 [1]): 0.988 ± 0.06
- cell viability (HCT116): 1.03 ± 0.021
- cell viability (SW480 [2]): 0.985 ± 0.0042
- TCF/Wnt firefly luciferase reporter signal (DLD1 [3]): 1.13 ± 0.22
- TCF/Wnt firefly luciferase reporter signal (SW480 [4]): 1.01 ± 0.052

SMILES: Nc1c(Br)cc(Br)cc1CN[C@H]1CC[C@H](O)CC1
- cell viability (DLD1 [1]): 0.914 ± 0.066
- cell viability (HCT116): 1.09 ± 0.11
- cell viability (SW480 [2]): 0.946 ± 0.029
- TCF/Wnt firefly luciferase reporter signal (DLD1 [3]): 0.944 ± 0.19
- TCF/Wnt firefly luciferase reporter signal (SW480 [4]): 0.887 ± 0.016

SMILES: Cc1cc(C(C)(C)CC(C)(C)C)ccc1OCCOCC[N+](C)(C)Cc1ccccc1
- cell viability (DLD1 [1]): 1.02 ± 0.069
- cell viability (HCT116): 0.977 ± 0.076
- cell viability (SW480 [2]): 1.08 ± 0.014
- TCF/Wnt firefly luciferase reporter signal (DLD1 [3]): 0.87 ± 0.061
- TCF/Wnt firefly luciferase reporter signal (SW480 [4]): 0.909 ± 0.028

SMILES: C=CCCCCCCCCCCCc1ccco1
- cell viability (DLD1 [1]): 0.98 ± 0.085
- cell viability (HCT116): 1 ± 0.069
- cell viability (SW480 [2]): 1.01 ± 0.035
- TCF/Wnt firefly luciferase reporter signal (DLD1 [3]): 0.854 ± 0.0099
- TCF/Wnt firefly luciferase reporter signal (SW480 [4]): 0.957 ± 0.028

SMILES: O=C(/C=C/c1ccccc1)c1ccc(O)cc1O
- cell viability (DLD1 [1]): 1 ± 0.025
- cell viability (HCT116): 0.984 ± 0.0071
- cell viability (SW480 [2]): 0.99 ± 0.028
- TCF/Wnt firefly luciferase reporter signal (DLD1 [3]): 1.12 ± 0.071
- TCF/Wnt firefly luciferase reporter signal (SW480 [4]): 1.07 ± 0.014
